According to PubChem BioAssay (EPA / NIEHS):
“And” between values parts separate entries of the source, which are not always exact repeats. Equal entries are not always repeated. More than one record can exist for a structure, and the calls need not agree. The source made the active and inactive calls. How the source made its calls: active means hit-call score of the fitted dose curve at least 0.9, where 1 is the maximum; inactive means score below 0.9.

How the values were obtained:
[1] = read-out: Matrix Metallopeptidase 1 (MMP1), MMP1 (gene 4312); assay: BSK_BF4T_MMP1: BioMAP Diversity Plus: BF4T Assay for Matrix Metallopeptidase 1 (MMP1) Biomarker Activity (AID 2284270); settings: primary human bronchial epithelial cells with fibroblasts
Method in brief: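 MMP-1 quantified by ELISA in primary human bronchial epithelial/dermal fibroblast co-cultures, 24 hours post-dosing, with DMSO as baseline; parallel sulforhodamine B staining (560 nm) tracks overt cytotoxicity.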

[2] = read-out: Tissue plasminogen activator (tPA), PLAT (gene 5327); assay: BSK_BF4T_tPA: BioMAP Diversity Plus: BF4T Assay for Tissue plasminogen activator (tPA) Biomarker Activity (AID 2284272); settings: primary human bronchial epithelial cells with fibroblasts
Method in brief: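 tPA level quantified by ELISA at 24 h post-treatment in bronchial epithelial/dermal fibroblast co-cultures, gain of signal scored against DMSO baseline. Parallel cultures stained with 0.1% SRB (560 nm) to flag overt cytotoxicity.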

[3] = read-out: Plasminogen Activator Inhibitor-1 (PAI1), SERPINE1 (gene 5054); assay: BSK_BF4T_PAI1: BioMAP Diversity Plus: BF4T Assay for Plasminogen Activator Inhibitor-1 (PAI1) Biomarker Activity (AID 2284273); settings: primary human bronchial epithelial cells with fibroblasts
Method in brief: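 PAI-1 levels quantified by ELISA 24 h post-dosing in bronchial epithelial cell plus dermal fibroblast cultures. Signal gain referenced to DMSO baseline. Sulforhodamine B total-protein staining of parallel wells checked cytotoxicity.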

[4] = BSK_BF4T_SRB: Viability Assessment in the BioMAP Diversity Plus: BF4T Assay (AID 2284274); settings: primary human bronchial epithelial cells with fibroblasts
Method in brief: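 Cytotoxicity measured as total protein: cells fixed with 10% TCA, stained with 0.1% SRB, read at 560 nm. Bronchial epithelial/dermal fibroblast co-culture, 24 h after dosing, with positive-direction fitting relative to DMSO.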

[5] = read-out: urokinase Plasminogen Activator (uPA), PLAU (gene 5328); assay: BSK_BF4T_uPA: BioMAP Diversity Plus: BF4T Assay for urokinase Plasminogen Activator (uPA) Biomarker Activity (AID 2284275); settings: primary human bronchial epithelial cells with fibroblasts
Method in brief: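 uPA levels measured by ELISA at 24 hours in BF4T cultures (bronchial epithelial cells plus dermal fibroblasts) and compared with DMSO; cytotoxicity tracked in parallel cultures by sulforhodamine B staining.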

[6] = read-out: Matrix Metallopeptidase 9 (MMP9), MMP9 (gene 4318); assay: BSK_BF4T_MMP9: BioMAP Diversity Plus: BF4T Assay for Matrix Metallopeptidase 9 (MMP9) Biomarker Activity (AID 2284276); settings: primary human bronchial epithelial cells with fibroblasts
Method in brief: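 MMP-9 levels were measured by ELISA after 24 h exposure of bronchial epithelial cell/dermal fibroblast co-cultures, with DMSO as baseline. Parallel cultures were stained with 0.1% SRB after TCA fixation, read at 560 nm, to flag overt cytotoxicity.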

[7] = read-out: Interleukin-8 (IL8), CXCL8 (gene 3576); assay: BSK_IMphg_IL8: BioMAP Diversity Plus: IMphg Assay for Interleukin-8 (IL8) Biomarker Activity (AID 2284277); settings: primary human endothelial cells with macrophages
Method in brief: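 IL-8 levels were measured by ELISA 24 h after dosing in primary human venular endothelial cell–macrophage cultures, referenced to DMSO; parallel SRB staining monitored overt cytotoxicity.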

[8] = read-out: Intercellular Adhesion Molecule 1 (ICAM1), ICAM1 (gene 3383); assay: BSK_BE3C_ICAM1: BioMAP Diversity Plus: BE3C Assay for Intercellular Adhesion Molecule 1 (ICAM1) Biomarker Activity (AID 2284278); settings: primary human bronchial epithelial cells
Method in brief: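 ELISA read-out of ICAM-1 on human lung bronchial epithelial primary cells, 24 h post-dosing; positive-direction curve fit, DMSO = baseline. SRB total-protein staining of parallel cultures flagged overt cytotoxicity.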

[9] = read-out: Interleukin-8 (IL8), CXCL8 (gene 3576); assay: BSK_BE3C_IL8: BioMAP Diversity Plus: BE3C Assay for Interleukin-8 (IL8) Biomarker Activity (AID 2284280); settings: primary human bronchial epithelial cells
Method in brief: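 Primary human bronchial epithelial cells (BE3C system) were exposed to test chemical for 24 h, and IL-8 levels were then measured by ELISA. Activity was fitted in the positive (gain-of-signal) direction against a DMSO negative-control baseline.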

[10] = read-out: Epidermal growth factor receptor (EGFR), EGFR (gene 1956); assay: BSK_BE3C_EGFR: BioMAP Diversity Plus: BE3C Assay for Epidermal growth factor receptor (EGFR) Biomarker Activity (AID 2284281); settings: primary human bronchial epithelial cells
Method in brief: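 Human primary bronchial epithelial cells were exposed to compound for 24 h, and cell-surface EGFR was then quantified by ELISA. Activity was fitted in the positive direction against the DMSO vehicle baseline.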

[11] = read-out: KRT18 (gene 3875); assay: BSK_BE3C_Keratin818: BioMAP Diversity Plus: BE3C Assay for Keratin 818 Biomarker Activity (AID 2284282); settings: primary human bronchial epithelial cells
Method in brief: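 ELISA read-out of Keratin 8/18 in BE3C human bronchial epithelial cultures, 24 h post-dosing; positive-direction fit vs DMSO baseline.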

[12] = read-out: Matrix Metallopeptidase 9 (MMP9), MMP9 (gene 4318); assay: BSK_BE3C_MMP9: BioMAP Diversity Plus: BE3C Assay for Matrix Metallopeptidase 9 (MMP9) Biomarker Activity (AID 2284283); settings: primary human bronchial epithelial cells
Method in brief: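 Human primary bronchial epithelial cells in the BE3C system were dosed with compound for 24 h. MMP-9 was measured by ELISA, and the positive-direction response was fitted relative to DMSO as baseline. Parallel SRB staining gauged cytotoxicity.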

[13] = read-out: Plasminogen activator inhibitor-1 (PAI1), SERPINE1 (gene 5054); assay: BSK_CASM3C_PAI1: BioMAP Diversity Plus: CASM3C Assay for Plasminogen activator inhibitor-1 (PAI1) Biomarker Activity (AID 2284284); settings: primary human coronary artery smooth muscle cells
[14] = read-out: Monocyte Chemoattractant Protein-1 (MCP1), CCL2 (gene 6347); assay: BSK_hDFCGF_MCP1: BioMAP Diversity Plus: hDFCGF Assay for Monocyte Chemoattractant Protein-1 (MCP1) Biomarker Activity (AID 2284285); settings: primary human foreskin fibroblasts
Method in brief: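 MCP-1 ELISA readout was taken 24 hours after dosing primary human dermal fibroblasts in the hDFCGF system, with DMSO as baseline. Parallel sulforhodamine B staining of total protein tracked overt cytotoxicity.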

[15] = read-out: Vascular cell adhesion molecule 1 (VCAM1), VCAM1 (gene 7412); assay: BSK_IMphg_VCAM1: BioMAP Diversity Plus: IMphg Assay for Vascular cell adhesion molecule 1 (VCAM1) Biomarker Activity (AID 2284286); settings: primary human endothelial cells with macrophages
Method in brief: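 ELISA read-out of VCAM-1 on venular endothelial cell/macrophage co-cultures at 24 h post-treatment, with DMSO as baseline and positive-direction fitting. Parallel sulforhodamine B total-protein staining (560 nm) served as the overt cytotoxicity measure.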

[16] = read-out: Intercellular Adhesion Molecule 1 (ICAM1), ICAM1 (gene 3383); assay: BSK_hDFCGF_ICAM1: BioMAP Diversity Plus: hDFCGF Assay for Intercellular Adhesion Molecule 1 (ICAM1) Biomarker Activity (AID 2284287); settings: primary human foreskin fibroblasts
Method in brief: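 ICAM-1 ELISA readout 24 h after dosing, DMSO as baseline, in human dermal foreskin fibroblast cultures. Cytotoxicity checked in parallel wells by SRB staining (0.1% SRB, 10% TCA fixation, 560 nm).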

[17] = read-out: CD40, CD40 (gene 958); assay: BSK_IMphg_CD40: BioMAP Diversity Plus: IMphg Assay for CD40 Biomarker Activity (AID 2284288); settings: primary human endothelial cells with macrophages
Method in brief: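 ELISA read-out of cell-surface CD40 at 24 h in human venular endothelial cell/macrophage co-cultures. Activity fitted in the positive direction against DMSO; parallel SRB staining (560 nm) gauges overt cytotoxicity.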

[18] = read-out: TIMP metallopeptidase inhibitor 2 (TIMP2), TIMP2 (gene 7077); assay: BSK_hDFCGF_TIMP2: BioMAP Diversity Plus: hDFCGF Assay for TIMP metallopeptidase inhibitor 2 (TIMP2) Biomarker Activity (AID 2284289); settings: primary human foreskin fibroblasts
Method in brief: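 Primary human foreskin fibroblasts in the hDFCGF system, dosed for 24 h; TIMP-2 level measured by ELISA, fitted in the positive direction against DMSO; cytotoxicity checked in parallel by sulforhodamine B total protein staining.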

Measured: AC50

NC(=O)C(F)(F)C(F)(F)C(F)(F)C(F)(F)C(N)=O
active: [16] 17.6 µM | [18] 220 nM
inactive: [1] | [2] | [3] | [4] | [5] | [6] | [7] | [8] | [9] | [10] | [11] | [12] | [13] | [14] | [15] | [16] | [17] | [18]

O=C(O)C(F)(F)C(F)(F)C(F)(F)OC(F)(F)F
inactive: all assays above

NC(=O)C(F)(F)C(F)(F)C(F)(F)F
inactive: all assays above

O=C(F)C1(F)C(F)(F)C(F)(F)C(F)(F)C(F)(F)C1(F)F
inactive: all assays above

CN(C(=O)C(F)(F)C(F)(F)C(F)(F)F)[Si](C)(C)C
inactive: all assays above

OC(O)C(F)(F)C(F)(F)F
inactive: all assays above

C[Si](Cl)(Cl)CCC(F)(F)C(F)(F)C(F)(F)C(F)(F)C(F)(F)C(F)(F)F
inactive: [1] | [2] | [3] | [4] | [5] | [6] | [7] | [8] | [9] | [10] | [11] | [12] | [13] | [14] | [15] | [16] | [17] | [18]
active: [14] 441 nM | [16] 2.46 µM | [18] 236 nM

O=C(O)C(F)(F)C(F)(F)C(F)(F)C(F)(F)C(F)(F)C(F)(F)C(F)F
active: [7] 30 µM and 21.7 µM and 32.1 µM | [18] 957 nM
inactive: [1] | [2] | [3] | [4] | [5] | [6] | [8] | [9] | [10] | [11] | [12] | [13] | [14] | [15] | [16] | [17] | [18]

NC(O)(C(F)(F)F)C(F)(F)F
inactive: all assays above

NS(=O)(=O)C(F)(F)C(F)(F)C(F)(F)C(F)(F)C(F)(F)C(F)(F)F
active: [7] 16.3 µM and 8.64 µM | [9] 25.1 µM and 15.2 µM | [12] 13.9 µM and 15 µM | [17] 39.5 µM and 25.4 µM | [18] 54600 nM
inactive: [1] | [2] | [3] | [4] | [5] | [6] | [8] | [10] | [11] | [13] | [14] | [15] | [16] | [18]

FC(F)(F)C(F)(F)C(F)(F)C(F)(F)C(F)(F)C(F)(F)CC[Si](Cl)(Cl)Cl
inactive: [1] | [2] | [3] | [4] | [5] | [6] | [7] | [8] | [9] | [10] | [11] | [12] | [13] | [14] | [15] | [16] | [17] | [18]
active: [14] 39.3 nM | [18] 519 nM

CCN=C1C=CC(=C(c2ccc(N(CC)CC)cc2)c2ccc(N(CC)CC)cc2)c2ccccc21
inactive: [10]
active: [8] 3.19 µM and 2.57 µM | [9] 4.21 µM and 3.7 µM | [11] 1.61 µM and 1.51 µM | [12] 1.07 µM and 490 nM | [13] 5.67 µM and 5.38 µM | [14] 1.63 µM and 1.44 µM | [16] 1.9 µM and 1.77 µM | [18] 677 nM and 195 nM
